In the library only some 3.2% were active in any assay of this set; here they are far more common.
PriA SSB inh: inhibitors of Klebsiella pneumoniae PriA binding to SSB C-terminal tail, primary screen, biochemical, AlphaScreen; PriA–SSB C-terminal tail interaction (Klebsiella pneumoniae); AlphaScreen SSBct-PriA binding, biotinylated peptide; inhibition, % at 33 µM; 0.6% of 430,000 active; AID 1272365, 2023; in the data active = inhibition mostly above about 37%, no sharp cut-off; inactive = mostly below about 20%;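 note: plate controls were negative control peptide for no effect and reference peptide for full effect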
Mtb FBA inh: Mtb FBA enzyme inhibitors, primary screen, biochemical, fluorescence, strain H37Rv; Fructose-bisphosphate aldolase (Mycobacterium tuberculosis (strain ATCC 25618 / H37Rv)), …; AID 588726, 2011; 2.3% of 360,000 active; inhibition, % at 1 µM; purified M. tuberculosis FBA, fluorescence read-out; in the data active = inhibition above about 27%;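 note: 0% = vehicle and 100% = reference inhibitor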
Rv3671c inh: Rv3671c serine protease inhibitors, primary screen, biochemical, fluorescence polarization, M. tuberculosis H37Rv; AID 2606, 2010; P9WHR9; inhibition, % at 5.96 µM; 0.048% of 320,000 active; in the data active = inhibition above about 38%;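 note: extracellular domain of Rv3671c used as enzyme; 0% = enzyme with DMSO and 100% = no enzyme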
Target sequence (P9WHR9 whole entry, looked up, the tested form may be a part): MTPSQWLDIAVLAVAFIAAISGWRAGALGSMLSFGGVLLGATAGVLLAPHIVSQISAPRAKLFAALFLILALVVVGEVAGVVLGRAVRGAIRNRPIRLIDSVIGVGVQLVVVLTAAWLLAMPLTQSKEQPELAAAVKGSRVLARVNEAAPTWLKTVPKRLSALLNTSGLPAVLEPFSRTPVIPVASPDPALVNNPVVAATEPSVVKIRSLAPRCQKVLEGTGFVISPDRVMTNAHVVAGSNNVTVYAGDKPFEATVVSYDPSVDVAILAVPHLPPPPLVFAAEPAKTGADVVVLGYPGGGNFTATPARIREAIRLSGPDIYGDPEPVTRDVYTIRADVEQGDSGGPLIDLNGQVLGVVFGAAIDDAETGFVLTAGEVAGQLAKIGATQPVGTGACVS
Mtb bLac sens: beta-lactam sensitization of Mtb H37Rv, H37Rv; M. tuberculosis H37Rv growth with meropenem, percent inhibition; inhibition, % at 25 µM; 0.27% of 330,000 active; call rule not given here;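 note: growth measured after seven days incubation then overnight dye step; 0% = bacteria only wells and 100% = bacteria with antibiotic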
GDH-TPI counter: GDH-TPI coupling enzyme inhibitors, primary screen, artefact control for M. tuberculosis FBA inhibitor project, biochemical, absorbance, full deck. AID 588335, 2011. GDH-TPI coupled enzyme counterscreen, NADH absorbance. 1.2% of 360,000 active. inhibition, % at 4.8 µM; in the data active = inhibition above about 30%;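 note: 0% = DMSO wells and 100% = wells lacking the enzyme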
UGM FP inh: M. tuberculosis UGM enzyme inhibitors, primary screen, biochemical, fluorescence polarization, single point. purified UGM, fluorescence polarization probe displacement. inhibition, % at 10 µM. 0.06% of 320,000 active. AID 504406, 2011; in the data active = inhibition above about 10%, passing the limit was not always enough
* marks the source's active call; other numbers are inactive results; i = inactive; / = no result shown; + = active, no number; ! = not confirmed by another sample.

SMILES | PriA SSB inh | Mtb FBA inh | Rv3671c inh | Mtb bLac sens | GDH-TPI counter | UGM FP inh
COc1cccc(Oc2coc3c(CN4CCOCC4)c(O)ccc3c2=O)c1 | -5 | 115* | -4 | -4 | 26 | 1
CN(C)c1ccc(/C=N/N2CCN(c3ccccn3)CC2)cc1 | i | -3 | 1 | -9 | 39* | 1
Cn1cc(-c2cccc3nncn23)cn1 | / | 6 | / | / | 15 | /
NNc1ncnc2c1cnn2-c1ccccc1 | 64* | -3 | -1 | 100 | -10 | 1
Cc1cc(=O)oc2cc(OC(C)C(=O)NCCCN3CCCC3=O)c(Cl)cc12 (centres undefined) | -5 | 10 | 0 | -2 | 20 | 0
O=C(NCCOc1ccccc1)[C@H]1CCCN(c2cc(-n3cccn3)ncn2)C1 | 0 | / | / | / | / | /
O=C(N/N=C/c1ccc2c(c1)OCO2)c1ccc(Br)o1 | / | -2 | 0 | -5 | 47* | 4
O=C([O-])c1cc(-c2ccccc2)cc(-c2ccccc2)[n+]1Cc1ccccc1 | / | / | -6 | -1 | / | 1
COc1ccc(Cl)c2sc(NC(=O)c3cnccn3)nc12 | -23 | / | / | / | / | /
COCCN1CCC(CNS(=O)(=O)c2cc(Cl)ccc2OC)CC1 | -15 | / | / | / | / | /
Cc1nc(N2CCOCC2)c2c(C)c(C(=O)Nc3ccc(F)cc3F)sc2n1 | 5 | 1 | -14 | -4 | 38* | -3
CS(=O)(=O)c1ccc(C(=O)Nc2nnc(Cc3cccs3)o2)cc1 | 64* | / | / | / | / | /
O=C(c1ccco1)N1CCN(Cc2cc(=O)oc3cc(O)ccc23)CC1 | 2 | + | 4 | -4 | 26 | -2
Cn1nc(C(=O)NCc2ccc(F)cc2)ccc1=O | -7 | / | / | / | / | /
Clc1ccc(C2=CC(c3ccco3)n3ncnc3N2)cc1 (centres undefined) | 7 | 38* | -2 | 17 | 30 | -5
COc1ccccc1N1CCN(C(=O)CSc2ncccc2-c2nc3ccccc3[nH]2)CC1 | 10 | 27* | 2 | 37 | 6 | -4
CCN(CC)c1nc2c(s1)C(=O)CC(C)(C)C2 | -22 | -2 | 4 | -10 | 35* | -2
COc1cc(/C=N/NC(=O)c2cnccn2)ccc1O | / | -4 | 2 | 3 | 34* | -4
CCN1C(=O)C(C)(C)COc2ccc(NS(=O)(=O)C3CCCCC3)cc21 | 1 | / | / | / | / | /
O=C(Nc1ccc(Cl)c(Cl)c1)c1ccccc1 | -31 | -1 | -6 | 9 | 0 | -3
O=C(NNC(=O)c1cccn(Cc2ccc(Cl)c(Cl)c2)c1=O)c1ccccc1F | -1 | / | / | / | / | /
Cc1noc(/C=C/N(C)C)c1S(=O)(=O)N1CCCC(C(=O)Nc2ccc3c(c2)OCO3)C1 (centres undefined) | 5 | 5 | -9 | -4 | 30 | 2
O=C(C[C@H](Sc1cccc2cccnc12)c1ccc(OC(F)F)cc1)c1ccco1 | 83* | / | / | / | / | /
O=c1/c(=C\c2ccc(F)cc2)sc2n1CCCN=2 | / | 0 | 3 | -4 | 33* | 1
CCC(C)NC(=O)c1cn(CCOC)c(=O)c2c1c1ccccc1n2C (centres undefined) | 0 | 15 | 1 | 4 | 0 | 0
SMILES | PriA SSB inh | Mtb FBA inh | Rv3671c inh | Mtb bLac sens | GDH-TPI counter | UGM FP inh
CN(Cc1ccccc1)S(=O)(=O)c1ccc(-c2nc(C#N)c(NCc3ccc(F)cc3)o2)cc1 | -13 | / | / | / | / | /
CCN(CC)S(=O)(=O)c1ccc(C(=O)Nc2nnc(Cc3cccs3)o2)cc1 | 41 | / | / | / | / | /
Cc1nc2ccccc2nc1NN=Cc1ccc(O)cc1 | -4 | / | / | / | / | /
COc1cc(C)c(C)cc1S(=O)(=O)NCCc1sc(-c2ccc(Cl)cc2)nc1C | 4 | / | / | / | / | /
COc1ccc(C2c3ccc(O)cc3Oc3ncn4nc(-c5ccccn5)nc4c32)cc1OC (centres undefined) | -2 | -3 | -4 | 11 | 1 | 2
O=C(COC(=O)CN1C(=O)NC2(CCCC2)C1=O)NCc1ccc(Cl)cc1Cl | 2 | 4 | -1 | -8 | 10 | 11*
Cc1cc2ccccc2n1CCNC(=O)Cc1ccccc1 | 44* | 3 | 8 | 3 | 4 | -1
COc1ccc2nc(N=Cc3c(C)[nH]n(-c4ccc(C)cc4C)c3=O)sc2c1 | 48* | / | / | / | / | /
Cc1ccc(-c2csc(NC(=O)C3CCCCN3S(C)(=O)=O)n2)c(C)c1 (centres undefined) | 12 | / | / | / | / | /
CN(C(=O)c1ccc(C#N)cc1)c1nnc(-c2ccccn2)s1 | 3 | 5 | / | / | 1 | /
O=C(CN1C(=O)S/C(=C\C=C\c2ccccc2)C1=O)Nc1cccc(O)c1 | 31 | -3 | -98 | 28 | 32* | -3
c1ccc(-c2nn[nH]n2)nc1 | 107*! | 1 | -1 | -1 | -7 | -2
C=CCNc1sc(C(=O)C(C)(C)C)c(N)c1C#N | -4 | 0 | -3 | -5 | 40* | 1
Cc1ccc(C(=O)N/C(=C\c2ccco2)C(=O)NCCCn2ccnc2)cc1 | 103* | 3 | 2 | -7 | 5 | -2
O=C(O)c1ccc(/C=C/c2nc3ccccc3c(=O)n2-c2ccc(Br)cc2)cc1 | -1 | -4 | 0 | 4 | 39* | -2
O=C(O)c1cn(-c2ccccc2)[nH]c1=O | -16 | / | / | / | / | /
O=C(O)c1cccc(Nc2c3ccccc3nc3ccccc23)c1 | -10 | 124* | -2 | 1 | 0 | 0
CCOC(=O)c1cn[nH]c1S(=O)(=O)Nc1ccccc1OCC | 4 | / | / | / | / | /
CCOC(=O)C(=NNc1ccccc1)c1csc(Nc2ccccc2)n1 | 1 | / | / | / | / | /
COc1ccc2nc3oc(C(=O)N4CCN(c5cccc(Cl)c5)CC4)cc3cc2c1 | -4 | 3 | -4 | 0 | 11 | 1
O=C(N/N=C/c1ccc2c(c1)OCO2)c1cccc2ccccc12 | / | 1 | -15 | -3 | 11 | -2
N#C/C(=C/c1cn(-c2ccccc2)nc1-c1cccc(S(=O)(=O)N2CCOCC2)c1)C(=O)NCc1ccco1 | -3 | 3 | -8 | 6 | 3 | 0
Cc1c(OCC(=O)OC(C)C)ccc2c3c(c(=O)oc12)CCC3 | -2 | 12 | -5 | 29 | 17 | 8
CCOC(=O)c1oc2nc(CC(C)C)c3c(c2c1N)CCC3 | -19 | 178* | -4 | 86 | 5 | -2
Cn1nc(C(=O)N2CCN(S(=O)(=O)c3ccccc3)CC2)c2ccccc2c1=O | -4 | 107* | -3 | 0 | -1 | 5
Cc1cc(C)c(C)c(S(=O)(=O)ON2C(=O)c3ccccc3C2=O)c1C | -10 | 35* | -1 | 1 | 2 | 1
Cc1nc(N/N=C/c2cccnc2)cc(N2CCOCC2)n1 | / | -2 | / | / | 31* | /
COc1ccc(-c2cn3cccnc3n2)cc1NC(=O)C(C)Oc1ccccc1 (centres undefined) | 1 | 122* | -5 | 21 | 13 | -4

Screening data from PubChem.
